Source: PubChem BioAssay AID1259376 (The Scripps Research Institute Molecular Screening Center, 2018)
About 360 (7.7%) of roughly 4,700 compounds were called active. Only a sample is shown. Values without a mark were called inactive.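 Rule for the calls: active = inhibition above a cutoff derived from the DMSO control wells (cut at about 30% in these data); inactive = the rest.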

assay: AlphaScreen optical interference compounds, counter-screen for MITF inhibitor project, biochemical, triplicate (AID 1259376); conditions: LysRS AlphaScreen counterscreen, signal interference, at 2.6 µM, stronger effect = higher value

| SMILES | inhibition |
| --- | --- |
| O=C1c2ccccc2C(O)N1Cc1ccccc1Cl (configuration not stated) | 0.5% |
| O=C(Cc1cccs1)N/N=C\C=C\c1ccco1 | -6.28% |
| O=[N+]([O-])c1ccccc1CN1CCN(Cc2cccnc2)CC1 | 12.2% |
| Cc1cccc(OCCN2CCNCC2)c1C | -1.28% |
| Cc1cccc(NC(=O)CNCCN2CCCCC2)c1C | 12.4% |
| COc1ccc2c(c1)CC(C(=O)Nc1ccc(-c3cn[nH]c3)cc1OCC(N)=O)CO2 (configuration not stated) | 16.5% |
| c1ccc(Oc2cccc(OCCCCn3cncn3)c2)cc1 | 0.8% |
| CSc1ccc(CN2CCN(S(=O)(=O)c3ccc([N+](=O)[O-])cc3)CC2)cc1 | 30% (active) |
| COC(=O)c1cccc(NS(=O)(=O)c2ccc3ccccc3c2)c1C | 21.9% |
| O=C(C1CCN(Cc2nc3ccccc3[nH]2)CC1)N1CCN(c2ccccn2)CC1 | 13.8% |
| CSc1nnc(SCc2nc3sc(C(=O)O)c(C)c3c(=O)[nH]2)s1 | 11.5% |
| CCOc1ccc(CN2CCN(C(=O)c3cccc(Cl)c3)CC2)cc1 | 0.05% |
| COc1ccc(OC)c(CN2CCN(Cc3ccc(Cl)cc3)CC2)c1 | 15.1% |
| CCCCCOc1ccc(OC(=O)c2ccc(-c3ccc(CCC)cn3)cc2)cc1 | 9.51% |
| COc1cc(CN2CCN(Cc3cc(OC)c(OC)cc3OC)CC2)cc(OC)c1 | -0.77% |
| O=C1NC(c2ccccc2[N+](=O)[O-])C(C(=O)c2cccs2)C(O)(C(F)(F)F)N1 (configuration not stated) | 12.5% |
| CCS(=O)(=O)N1CCN(C2CCCCC2C)CC1 (configuration not stated) | 7.29% |
| CCC(C)NCCOCCOc1cc(C)cc(C)c1C (configuration not stated) | -2.01% |
| Cc1ccc(OCCCCNCCN2CCOCC2)c(Br)c1 | 13.8% |
| COc1ccc(C2C(C(C)=O)=C(C)N=C3SCC(=O)N32)c(OC)c1 (configuration not stated) | -6.53% |
| CCN1CCN(CCCOc2ccc(C(C)=O)cc2OC)CC1 | 19.6% |

| SMILES | inhibition |
| --- | --- |
| COc1ccc(Cn2nnc(C(=O)Nc3cccc(Cl)c3)c2N)cc1 | 14.3% |
| O=C(OCCN1CCOCC1)c1c(Cl)nc2sccn12 | 10.9% |
| C=CCc1cc(C)ccc1OCCCn1ccnc1 | 7.18% |
| O=C(c1cccc(Cl)c1)N1CCN(Cc2cccnc2)CC1 | 7.21% |
| CN1CCN(CCOCCOc2ccccc2Cl)CC1 | 11.5% |
| Cc1n[nH]c(=O)nc1N/N=C/c1cccs1 | 100% (active) |
| COc1ccc(Br)cc1CN1CCN(C(=O)c2cccnc2)CC1 | -9.47% |
| Cc1cc(NC(=O)/C=C/C(=O)N(CC(=O)NC2CCCC2)c2ccc(F)cc2)no1 | 10.1% |
| Fc1cccc(CN2CCN(C3CCC(c4ccccc4)CC3)CC2)c1 (configuration not stated) | 21.8% |
| CC(=O)N1CCN(CC(=O)Nc2ccc(C)c(F)c2)CC1 | 5.18% |
| Cc1ccc(NC(=O)CNCCCSc2ccccc2)cc1C | 20.6% |
| COc1ccc2c(c1)CC(c1nc(Nc3ccc4cnccc4c3)c3ccccc3n1)CO2 (configuration not stated) | 8.8% |
| CCN(CC)CC(=O)Nc1c2c(nc3ccccc13)N(c1cccc(C)c1)CC2 | 1.32% |
| COc1cc(CN2CCN(Cc3ccc(Cl)cc3)CC2)c([N+](=O)[O-])cc1OC | 4.12% |
| Cc1cccc(CSc2n[nH]c(=O)[nH]c2=O)c1 | -7.01% |
| C/C(N)=C(/C#N)C(=O)COC(=O)c1c2c(nc3ccccc13)/C(=C/c1ccco1)CC2 | -24.2% |
| COc1ccc(C(=O)NCCN2CCN(c3nc4c(C)c(C)ccc4s3)CC2)cc1 | -2.39% |
| Cn1c(=NC(=O)COc2ccccc2)sc2cc(S(C)(=O)=O)ccc21 | 12.4% |
| Nc1ccc(S(=O)(=O)O)c2cc(S(=O)(=O)O)cc(O)c12 | 38.9% (active) |
| CCCCC(=O)NCc1ccc(F)cc1 | 10.9% |
| CC(=O)c1ccc(NC(=O)C(C)NCc2ccc(C)cc2)cc1 (configuration not stated) | 15.9% |

| SMILES | inhibition |
| --- | --- |
| CC(c1ccccn1)N(CCN(C)C)C(=S)Nc1ccccc1F (configuration not stated) | 100% (active) |
| COc1cc2nc(-c3cccc(C(C)=O)c3)nc(N)c2cc1OC | 13.2% |
| CC1(C)CC(=O)C2=C(C1)Nc1ccccc1N(C(=O)Cc1ccccc1)C2c1ccc(-c2ccc([N+](=O)[O-])cc2)o1 (configuration not stated) | 15% |
| CCN(C(=O)Cc1nc(N)n[nH]1)C1(C(=O)Nc2ccccc2)CCCCC1 | 100% (active) |
| N#Cc1nc(COc2cccc(Cl)c2)oc1NCCCn1ccnc1 | 65.7% (active) |
| CCCS(=O)(=O)N1CCN(Cc2ccc(OC)c(OCc3ccccc3)c2)CC1 | 9.8% |
| CC(C)(C)NCCOCCOc1ccc(Cl)c(Cl)c1 | 9.65% |
| O=C(NN1C(=O)c2ccccc2C1=O)c1cccc(F)c1 | -4.68% |
| CCN(CCN(C)C)Cc1c(Cl)cccc1Cl | -9.64% |
| Cc1ccc(C(C)C)c(OCCN2CCNCC2)c1 | -3.79% |
| CC1CCC2C(=O)N(c3ccc(I)cc3)C(=O)C2C1 (configuration not stated) | 0.06% |
| COc1cc(CN2CCN(C(=O)C(c3ccccc3)c3ccccc3)CC2)cc(OC)c1OC | 9.83% |
| NC(=O)COC(=O)/C=C/c1ccc(I)o1 | 16.2% |
| COCCCN1C(=O)c2cccc3c(C(=O)c4ccccc4)ccc(c23)C1=O | 12.9% |
| O=C(CN1CCN(CC(=O)c2ccco2)CC1)Nc1ccc(Cl)c(Cl)c1 | 10.6% |
| CC(=O)NS(=O)(=O)c1ccc(-c2ccc(C=C(C#N)C#N)o2)cc1 | 3.05% |
| CCN1CCN(CC(O)COc2cccc(C(=O)OC)c2)CC1 (configuration not stated) | -1.14% |
| O=[N+]([O-])c1ccccc1S(=O)(=O)N1CCN(C2Cc3ccccc3C2)CC1 | 15% |
| Cc1ccc(CN2CCN(Cc3ccncc3)CC2)cc1 | 16.6% |
| CCN(CC(=O)NCc1ccc(Cl)cc1)Cn1nnc2ccccc21 | -7.45% |
